12 compounds from PubChem BioAssay can be followed below.

Molecules are shown by their SMILES. Unmarked numbers belong to inactive results. Calls of active or inactive are those of the source.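 The calls were made as follows, unless noted: active = mean inhibition over 43.08%, the solvent-only control mean plus 3 SD; inactive = the rest.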

For test [1], the target named is Nuclear receptor coactivator 3 (Homo sapiens) (UniProt Q9Y6Q9). In words: NCOA3 GAL4-fusion reporter inhibition – cell-based, luminescence, quadruplicate, confirmation (AID 588792).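 Also: 0% = DMSO treated cells and 100% = gossypol at 36 µM.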 Particulars: HEK293 GAL4-SRC3 luciferase reporter, at 3.6 µM, active compounds read high.
Test [2] has as its system transactivating tegument protein VP16 (Human herpesvirus 1), Gal4-VP16 luciferase reporter. In words: repression of VP16-driven luciferase reporter – cell-based, luminescence, high throughput, counter-screen for SRC3 inhibitor project (AID 588794; in the data active = inhibition above about 30%). As to conditions: mammalian cells, at 3.6 µM, active compounds read high.

Chain of Nuclear receptor coactivator 3 (Homo sapiens) (Q9Y6Q9 whole entry, looked up, the tested form may be a part): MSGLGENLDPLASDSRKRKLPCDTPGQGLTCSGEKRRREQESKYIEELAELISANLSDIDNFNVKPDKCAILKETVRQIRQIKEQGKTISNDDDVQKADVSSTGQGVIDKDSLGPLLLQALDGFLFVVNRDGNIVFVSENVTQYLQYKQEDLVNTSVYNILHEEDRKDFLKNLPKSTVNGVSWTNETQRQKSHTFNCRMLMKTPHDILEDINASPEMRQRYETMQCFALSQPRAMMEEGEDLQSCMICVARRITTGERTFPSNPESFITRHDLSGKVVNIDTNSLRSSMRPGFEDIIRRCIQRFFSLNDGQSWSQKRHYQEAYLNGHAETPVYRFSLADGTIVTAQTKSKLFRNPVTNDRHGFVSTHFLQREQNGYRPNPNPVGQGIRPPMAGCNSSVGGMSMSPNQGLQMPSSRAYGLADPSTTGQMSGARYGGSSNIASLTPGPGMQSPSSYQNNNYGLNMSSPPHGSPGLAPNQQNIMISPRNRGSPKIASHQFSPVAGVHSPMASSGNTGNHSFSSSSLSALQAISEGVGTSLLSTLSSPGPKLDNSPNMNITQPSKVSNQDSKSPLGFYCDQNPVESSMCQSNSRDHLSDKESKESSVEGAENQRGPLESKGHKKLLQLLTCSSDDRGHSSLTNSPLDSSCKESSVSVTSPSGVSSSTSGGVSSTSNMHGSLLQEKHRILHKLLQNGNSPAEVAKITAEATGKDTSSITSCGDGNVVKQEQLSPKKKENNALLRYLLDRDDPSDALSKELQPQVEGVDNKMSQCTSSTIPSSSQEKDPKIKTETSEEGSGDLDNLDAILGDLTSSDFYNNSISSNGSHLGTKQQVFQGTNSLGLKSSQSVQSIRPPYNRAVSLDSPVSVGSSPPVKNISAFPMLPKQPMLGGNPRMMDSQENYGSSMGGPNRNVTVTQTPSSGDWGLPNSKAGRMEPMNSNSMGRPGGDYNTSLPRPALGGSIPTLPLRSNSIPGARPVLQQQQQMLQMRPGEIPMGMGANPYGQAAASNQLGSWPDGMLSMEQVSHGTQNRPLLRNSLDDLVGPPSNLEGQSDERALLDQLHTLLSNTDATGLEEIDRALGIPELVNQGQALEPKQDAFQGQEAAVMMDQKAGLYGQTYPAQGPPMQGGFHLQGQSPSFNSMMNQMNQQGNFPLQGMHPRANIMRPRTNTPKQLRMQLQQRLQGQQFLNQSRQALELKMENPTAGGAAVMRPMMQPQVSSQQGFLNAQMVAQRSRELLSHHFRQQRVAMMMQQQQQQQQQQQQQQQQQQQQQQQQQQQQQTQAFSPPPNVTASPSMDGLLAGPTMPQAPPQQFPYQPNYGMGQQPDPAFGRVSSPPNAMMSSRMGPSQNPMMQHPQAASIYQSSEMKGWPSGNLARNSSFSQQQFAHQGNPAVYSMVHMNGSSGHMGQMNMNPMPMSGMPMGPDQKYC

As for `Cc1ccc(NC2=C/C(=N/S(=O)(=O)c3cccs3)c3ccccc3C2=O)cc1`, the inhibition in test [1] was 85% (active); in test [2] it was 82% (active).

In the case of `O=C1c2cccc(NCCNCCO)c2C(=O)c2cccc(NCCNCCO)c21`, the inhibition in test [1] is -30.9%; in test [2], 37.6% (active).

For the compound `Cc1noc(C)c1COC(=O)c1cc(F)c(F)cc1Cl`, the figures for the inhibition in test [1] and in test [2] were 2.84% and 1.74%, respectively.

`COc1ccccc1N1CCN(C(=O)C2CCCN(S(=O)(=O)c3ccc4c(c3)CCCN4C(C)=O)C2)CC1` (centres undefined): the inhibition in test [1] was -12.2%; in test [2], 8.25%.

Regarding `COc1ccc2nc(NC(=O)C3CCN(S(=O)(=O)c4cccs4)CC3)sc2c1`, the inhibition in test [1] was 20.3%; in test [2], 15.2%.

On to `CCSc1nnc(NC(=O)C(CC)(C(F)(F)F)C(F)(F)F)s1`, for which the inhibition is 7.54% in test [1] and 19.6% in test [2].

For the compound `C/C(=N\NC(=O)COc1ccccc1-c1ccccc1)c1ccc(O)cc1O`, the inhibition in test [1] is 8.45%; in test [2], 10.5%.

For `COc1cccc(/C=N/NC(=O)C(C)n2nc(C)c([N+](=O)[O-])c2C)c1O` (centres undefined), the inhibition was 10.2% in test [1] and 27.4% in test [2].

As for `O=C(Cc1ccccc1)NNC(=O)Nc1cccc(Cl)c1`, the results for the inhibition in test [1] and in test [2] were 10.6% and -0.2%, respectively.

In the case of `CN1CCN(S(=O)(=O)c2cccc(C(=O)N(C)CC(=O)Nc3ccc(Cl)c(Cl)c3)c2)CC1`, the inhibition in test [1] is 21%; in test [2] it was 17.9%.

As to `CCN(CC)S(=O)(=O)c1cccc(NC(=O)C2SC(=Nc3ccc(C)cc3C)C(C(=O)NC(C)COC)=C2N)c1` (centres undefined), the values for the inhibition in test [1] and in test [2] were 6.35% and 5.31%, respectively.

On to `CC[C@H](C)Cc1cn([C@@H](CCCCNC(=O)OC(C)(C)C)C(=O)NCCCCCCCCCCC(=O)N2CCN(C(=O)OC(C)(C)C)CC2)nn1`, for which the figures for the inhibition in test [1] and in test [2] were 17.9% and 22.5%, respectively.
